High-throughput results: PubChem BioAssay, National Center for Advancing Translational Sciences (NCATS)
Shown are actives, neighbours in structure and some others; about 11% of the full set was active somewhere.
IMPase Li inh = cell-permeable IMPase inhibitors with lithium potentiation; AID 1457; Potency, µM (series often up to 59.4 µM), actives largely listed as inhibitors; actives 0.35% (n = 210,000); CHO-M1 cells, IP1 TR-FRET (IP-One), carbachol + lithium; active = well fitted curve in the direction sought with a large enough effect; inconclusive = small, poorly fitted or top-dose-only effect, or another doubt; inactive = no such curve, though single readings can be large; an effect the other way counts as inactive or inconclusive;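 also: IP1 builds up when IMPase is blocked and the TR-FRET signal falls; nearly all actives have a fitted effect of over 50% in size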
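CHO cells stably expressing M1 receptor (2000/well, cultured 16–30 h) treated 30 min at 37C with compound plus low lithium. Cytosolic IP1 by TR-FRET (665/620 ratio and 620 channel) after 10 min lysis; AC50 by Hill fit.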
HPGD inh = blocks human HPGD enzyme activity. actives 4.3% (n = 150,000). P15428. Potency, µM, most hits filed as inhibitors. purified HPGD, NADH fluorescence kinetic, PGE2 substrate. AID 894
Target sequence (P15428 whole entry, looked up): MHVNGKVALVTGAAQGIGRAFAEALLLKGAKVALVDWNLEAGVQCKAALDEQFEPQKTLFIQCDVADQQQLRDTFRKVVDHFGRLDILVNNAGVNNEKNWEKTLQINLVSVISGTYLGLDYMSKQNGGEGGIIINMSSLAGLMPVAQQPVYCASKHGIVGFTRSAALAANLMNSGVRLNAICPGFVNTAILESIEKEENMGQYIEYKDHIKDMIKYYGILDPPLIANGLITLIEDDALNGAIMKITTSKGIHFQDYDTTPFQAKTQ
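NADH formation kinetics: reaction with 30 uM PGE2 and 1 mM NAD+ (final), 20 nM enzyme, Tris-HCl pH 8 with Tween 20, after 15 min compound preincubation at room temperature. Fluorescence change, last versus first of five reads.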
IMPase cell inh = IMPase inhibition in cells | 120,000 tested, under 10 active | inhibition (IP1 accumulation), % at 46.1 µM | CHO-M1 cells, IP1 accumulation, HTRF TR-FRET ratio; active = well fitted curve in the direction sought with a large enough effect in the signal ratio, not every such curve was filed as active; inconclusive = small, poorly fitted or top-dose-only effect, or a change in a side signal; inactive = no such curve, though single readings can be large or run the other way; the % refers to the signal ratio;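 also: cells stimulated with carbachol in lithium chloride buffer; higher means more IMPase inhibition seen as more IP1 and lower FRET ratio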
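Seeded CHO-M1 cells were dosed with compound at up to 46 uM, stimulated with carbachol for 30 min, then lysed in IP-One detection reagents. Higher IP1 lowers the TR-FRET signal.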
PNC assembly inh = inhibitors of perinucleolar compartment assembly; actives 3.1% (n = 140,000); AID 2417; activity change (PNC), negative = inhibition, % at 10 µM; PC3M PTB-GFP, PNC prevalence imaging, 16 h; stronger effect = lower value;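 active = readout at or below -70, meaning at least 70% loss of cells showing the perinucleolar compartment, a nuclear body marking cancer cells; inconclusive = readout between -30 and a set limit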
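PC3M cells stably expressing PTB-GFP, 750–1000 cells/well, treated 16 h at 37 °C with compound (23 nl of library stock), in duplicate. After paraformaldehyde fixation and Hoechst stain, imaged at 20x; PNC prevalence scored by image analysis.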
12-hLO inh = inhibitors of human 12-lipoxygenase (ALOX12); P18054; purified 12-hLO, xylenol orange hydroperoxide absorbance; Potency, µM (highest dose often 57.1 µM), usual class: inhibitors; actives 0.12% (n = 150,000); active = well fitted curve in the direction sought with a large enough effect; inconclusive = small, poorly fitted or top-dose-only effect, or another doubt; inactive = no such curve, though single readings can be large; an effect the other way counts as inactive or inconclusive; also: nearly all actives have a fitted effect of over 55% in size
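Hydroperoxide output read as Fe(III)-xylenol orange absorbance, 573-to-405 nm ratio, after 30 min reaction with 40 uM arachidonic acid. Enzyme: 150 nM purified human 12hLO, 15 min compound preincubation; 25 mM Hepes pH 7.0, room temperature.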
ALDH1A1 block = inhibitors of human aldehyde dehydrogenase 1A1; P00352; Purified ALDH1A1, NADH fluorescence, propionaldehyde substrate; Potency, µM (highest dose often 75.3 µM), hits mostly inhibitors; actives 7.3% (n = 220,000)
Target sequence (P00352 whole entry, looked up): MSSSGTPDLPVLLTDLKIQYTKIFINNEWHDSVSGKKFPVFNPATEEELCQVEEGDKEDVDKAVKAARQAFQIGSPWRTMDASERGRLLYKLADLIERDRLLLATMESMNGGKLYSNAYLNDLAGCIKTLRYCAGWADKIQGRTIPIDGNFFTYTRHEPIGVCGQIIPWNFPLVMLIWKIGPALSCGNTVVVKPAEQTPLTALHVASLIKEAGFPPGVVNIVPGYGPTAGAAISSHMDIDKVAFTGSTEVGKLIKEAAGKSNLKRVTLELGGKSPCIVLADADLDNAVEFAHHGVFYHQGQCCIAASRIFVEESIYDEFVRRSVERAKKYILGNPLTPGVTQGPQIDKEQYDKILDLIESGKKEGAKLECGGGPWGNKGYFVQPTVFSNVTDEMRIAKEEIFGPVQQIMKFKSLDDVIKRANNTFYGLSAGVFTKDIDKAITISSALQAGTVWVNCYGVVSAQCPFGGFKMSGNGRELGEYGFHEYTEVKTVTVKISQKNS
A number is an active result; . = inactive; ? = inconclusive; / = not tested or not shown; [ ] = another dose, or the depositor's remark. Unless noted, calls follow the shape of the dose curve; as a rule, active = well fitted inhibition curve with a large enough effect (not every such curve was filed as active); inconclusive = small, poorly fitted or top-dose-only effect, or another doubt; inactive = no such curve, though single readings can be large or run the other way.

SMILES | IMPase Li inh | HPGD inh | IMPase cell inh | PNC assembly inh | 12-hLO inh | ALDH1A1 block
O=S(=O)(c1ccccc1)C(/C=N\O)/C=C/c1ccccc1 (stereo unspecified) | . | / | / | / | / | 11.2µM
COc1ccc(C(=O)N2CCC[C@@]3(CCN(Cc4ccc(C#N)cc4)C3)C2)cc1 | . | 15.8µM | / | / | . | ?
C[C@@H](C(=O)N[C@@H](CO)Cc1ccccc1)[C@H]1C[C@]1(C)[C@H](NC(=O)OCc1ccccc1)c1ccccc1 | . | . | / | / | . | 7.08µM
C/C(Cl)=C/CSc1nc2c(c(=O)[nH]c(=O)n2C)n1C(C)C | . | . | . | . | . | ?
O=C(CSc1nnc(-c2ccncc2)o1)c1ccc2c(c1)OCCO2 | ? | / | / | / | / | 0.79µM
COC(=O)c1[nH]c(C)c(/C(O)=C2\C(=O)C(=O)N(CCCN3CCOCC3)C2c2ccccn2)c1C (stereo unspecified) | . | ? | . | . | . | 10µM
COC(=O)C(C(C)=O)C1=C/C(=N\S(=O)(=O)c2ccc(C)cc2)c2ccccc2C1=O (stereo unspecified) | . | . | . | . | . | ?
C[C@H]1C(O)[C@@]23CCC4C5(C=[N+](CCO)C[C@]4(C)CCC5)C2C[C@@H]1C3 (stereo partly specified) | . | . | / | / | / | .
CCOC(=O)C(NC(=O)CC)(Nc1nc2c(s1)CCCC2)C(F)(F)F (stereo unspecified) | . | . | . | . | . | .
COc1cccc(NC(=O)CSc2ccccn2)c1 | . | 28µM | . | . | . | 20µM
CCOC(=O)C1=C(C)Nc2ncnn2C1c1ccc(N(C)C)cc1 (stereo unspecified) | / | / | . | . | . | 17.8µM
NC(=O)C1=CN([C@@H]2O[C@@H](COP(=O)(O)OP(=O)(O)OC[C@@H]3O[C@H](n4cnc5c(N)ncnc54)[C@@H](OP(=O)(O)O)[C@@H]3O)[C@H](O)[C@@H]2O)C=CC1 | / | / | . | / | ? | /
Cc1ccc(CNC(=O)COC(=O)CCCOc2ccc(Cl)cc2Cl)cc1 | . | 16µM | / | . | . | .
CCCNC(=O)OC[C@H]1O[C@@H](CCO/N=C2/C[C@@H](O)[C@@H](O)[C@@H]3[C@@H]4C(=O)N(CC)C(=O)[C@H]4CC[C@@H]23)C=C[C@@H]1Oc1ccc(OC)cc1 | / | / | / | / | / | .[13.5 µM]
COc1ccc(OC)c(-n2c(CN3CCC(C(N)=O)CC3)nc3ccccc3c2=O)c1 | . | . | . | ? | . | 20µM
c1ccc2c(c1)oc1c(Nc3ccc(CN4CCOCC4)cc3)ncnc12 | . | . | . | . | . | 20µM
O=C(CN1C(=O)CSc2ccccc21)Nc1ccc2c(c1)OCCO2 | . | . | . | ? | . | .
CS(=O)(=O)N1CCN(CC2CC3C=CC2C3)CC1 (stereo unspecified) | . | . | . | -89.4 | . | .
COc1ccc(C(=O)Nc2ccc3oc(-c4cc(Cl)ccc4Cl)nc3c2)cc1Br | / | / | . | / | / | /
CCNS(=O)(=O)c1cccc(C(=O)c2c(C)cc3ccccn23)c1 | . | . | / | -90 | . | .
Clc1ccccc1-c1ccc2ncnc(NCCN3CCOCC3)c2c1 | ? | / | / | / | / | .
CS(=O)(=O)N1CCC2(CCN(C(=O)Nc3cccc(F)c3)CC2)CC1 | . | . | / | / | . | .
O=C(CSc1ccc(-c2ccco2)nn1)NCc1ccccc1 | . | ? | . | . | . | ?
C#Cc1ccc([C@@H]2C=C(C(=O)OCC=C)O[C@H](OCCCCO)C2)cc1 | . | / | / | / | / | 15.8µM
COc1ccc(/C=C/C=N/NC(=O)COc2ccc(OC)cc2)cc1 | . | . | / | ? | . | .
SMILES | IMPase Li inh | HPGD inh | IMPase cell inh | PNC assembly inh | 12-hLO inh | ALDH1A1 block
COc1ccc(CCNC(=O)/C=C/C(=O)O)cc1OC | . | / | / | / | / | 25.1µM
O=C(N/N=C/c1sc(N2CCCCC2)nc1-c1cccs1)C1CC1 | . | / | / | / | / | 22µM
CCCCC1(C)OC(=O)C(=Cc2c[nH]c3ccccc23)C(=O)O1 (stereo unspecified) | . | / | / | / | / | .
c1ccc2c(c1)[nH]c1nc(SCCN3CCOCC3)nnc12 | . | 31.6µM | . | . | . | ?
CNC(=O)c1cc2ccccc2o1 | . | . | ? | . | . | .
O=C(NNC(=S)Nc1ccccc1)NNC(=S)Nc1ccccc1 | . | / | / | / | / | ?
Cc1ccc(/C=C/C(=O)N2CCc3ccccc3C2)cc1 | . | 14µM | . | . | . | .
CC(S)C(=O)NCC(=O)O (stereo unspecified) | . | . | / | / | .[0.00818 µM] | 18µM
CCOc1ccc(CCNC(=O)C2CCCN(C(=O)N(C)C)C2)cc1OCC (stereo unspecified) | . | . | . | -100.0 | . | .
O=C(NCCc1ccccc1)C1CCN(S(=O)(=O)N2CCCCCC2)CC1 | . | / | / | / | / | 7.08µM
COc1cccc(C2C3CN(C)CC=C3C(C#N)=C(N)C2(C#N)C#N)c1OC (stereo unspecified) | . | ? | . | ? | . | ?
COc1ccc(OC)c(-n2nnnc2SCC(=O)O)c1 | . | . | . | . | . | .
CCc1nnc(NS(=O)(=O)c2ccc(NC(=S)NC(=O)/C=C/c3ccc(OC)cc3)cc2)s1 | ? | ? | . | . | . | 2.5µM
CC[C@@]12CCCN3CCc4c(n(c5ccccc45)[C@](O)(C(=O)OC)C1)C32 (stereo partly specified) | . | . | / | / | . | .
N#Cc1c(SCC(N)=O)nsc1SCc1ccc(Cl)cc1 | . | . | . | -83 | . | .
COC(=O)C(CC(=O)c1ccc(Br)cc1)n1ccnc1 (stereo unspecified) | . | 2.51µM | . | . | ? | 0.447µM
COc1ccc(O[C@H]2C=C[C@@H](c3ccccc3)O[C@@H]2COC(=O)CC/C(C)=N/O[C@@H](C)CN2CCCCc3nc(C)c(C)cc32)cc1 | . | . | / | -83 | . | .
CCOc1ccc(Nc2nc3ccccc3n3c(CC)nnc23)cc1 | / | / | . | / | / | /
CCC(=O)Nc1nc2c(OC)ccc(OC)c2s1 | . | . | . | . | . | .
Cc1ccccc1NC(=S)Nc1cccc2cnccc12 | . | / | / | / | / | ?
O=C(Nc1ccc(N2CCCC2)c(Cl)c1)c1ccc([N+](=O)[O-])o1 | . | / | / | / | / | 3.55µM
CC(=O)Nc1ccc(S(=O)(=O)Oc2ccc(C=O)cc2)cc1 | . | . | / | . | . | 28µM
COC(=O)/C=C1\SC(=Nc2ccc(OC)cc2)NC1=O | . | / | / | / | / | .
Cc1cccc(-c2nnc3n2N=C(c2ccccc2)CS3)c1 | . | . | . | . | . | .
O=C(c1cccs1)[C@@H]1[C@@H]2C(=O)N(Cc3ccc4c(c3)OCO4)C(=O)[C@@H]2C2c3ccccc3C=CN21 (stereo partly specified) | . | ? | . | . | . | 14µM
Cc1ccc(OCC(=O)c2ccc(Cl)s2)c([N+](=O)[O-])n1 | . | / | / | / | / | 2.2µM
Cc1ccc(C)c(Cn2nnc3c(=O)[nH]c(C4CCCN(C(=O)C5CCC5)C4)nc32)c1 (stereo unspecified) | . | 4.47µM | . | . | . | ?
